Experimental data as given in PubChem BioAssay AID1362 (SRMLSC, 2008).
The campaign covered roughly 190,000 compounds. About 4,000 (2.1%) were called active. Rule as the data show it: active = inhibition above about 58%; inactive = the rest, inconclusive results apart; tested in S. cerevisiae. The list comes from a sample in which actives are over-represented; it also holds similar structures and randomly drawn compounds.

Test: growth inhibition of WT strain, primary screen, mitochondrial fusion inhibitor project, WT and mutant strains, chemical genetic (AID 1362)
Settings: mitochondrial fusion phenotypic screen, at 10 µM
[1] = WT strain, growth inhibition, stronger effect = higher value

| SMILES | inhibition [1] | inhibition (mutant strain inhibition) [%] |
| --- | --- | --- |
| CCNC(=S)Nc1cccc(Cl)c1C | 12.8% (inactive) | 23.6 |
| Cc1ccc(/C=N/NC(=O)COc2ccccc2-c2ccccc2)cc1 | 93.7% (active) | 20.8 |
| CC(c1ccco1)N(C(=O)COc1ccccc1[N+](=O)[O-])c1ccccn1 (centres undefined) | 70.6% (active) | 2.58 |
| COc1ccc(-c2nnc(SCC(=O)c3cccs3)o2)c(OC)c1 | 63.6% (active) | -1.8 |
| COc1cccc(-c2cnc(OC(C)(C)C)nc2OC(C)(C)C)c1 | 84.1% (active) | 27.8 |
| O=C(/C(=N\O)n1cncn1)c1ccc(Br)cc1Br | 86.5% (active) | -4.91 |
| CCOc1ccc(-c2n[nH]c(C)c2-c2ccccn2)c(O)c1 | -20.5% (inactive) | 3.26 |
| Cc1cc(C)c(OCCN2CC(C)OC(C)C2)c(Br)c1 (centres undefined) | 21.8% (inactive) | 42.5 |
| COc1ccc(Cn2c(-c3ccc(Cl)cc3)c[n+]3ccccc23)cc1 | 65.1% (active) | 49.9 |
| CS(=O)(=O)N(CC(=O)N/N=C/c1ccccn1)c1ccc(Oc2ccccc2)cc1 | 13% (inactive) | 10.6 |
| CCc1nc(C)ccc1OCC(=O)N(CC)CC | -20.5% (inactive) | -10.4 |
| O=C(CSc1nnc(-c2cccs2)n1-c1ccccc1)N1CCN(C(=O)c2ccco2)CC1 | -17.6% (inactive) | -21.2 |
| CCN1CCN(c2ccc(NC(=O)c3cnccn3)cc2)CC1 | 4.84% (inactive) | 4.5 |
| CCOC(=O)C(C)Sc1nc2ccccc2c(=O)n1CC1CCCCC1 (centres undefined) | 21.8% (inactive) | -3.67 |
| N#Cc1c(N)nc2c(c1N)CC(C(F)(F)F)O2 (centres undefined) | -7.69% (inactive) | 1.1 |
| COC(=O)C1=C(N)Oc2c(oc(CO)cc2=O)C1c1c(F)cccc1Cl (centres undefined) | -8.54% (inactive) | -4.27 |
| Cc1ccc(Nc2nnc(SCC(=O)c3cc4ccccc4o3)s2)cc1C | 0.56% (inactive) | 20.2 |
| O=C(NC1CC1)c1ccc(-c2ccccc2)cc1 | -18.3% (inactive) | 8.3 |
| COCCN(C(=S)Nc1ccccc1OC)C1CCN(C(C)C)CC1 | -3.78% (inactive) | -1.71 |
| O=C(NCCc1c[nH]c2ccccc12)c1cc2ccccc2oc1=O | 15.8% (inactive) | -4.03 |
| COc1cc(C(=O)NCc2ccc(-n3cccc3)cc2)cc(OC)c1OC | 4.37% (inactive) | -13.6 |
| COc1ccc(Cl)cc1NC(=O)CN(C)Cc1ccc(OC)c(OC)c1 | 13.3% (inactive) | 10.6 |
| Fc1ccc(COc2cccc(-c3n[nH]c(=S)o3)c2)cc1 | -4.32% (inactive) | -2.8 |
| COc1cccc(CC2(CO)CCCN(Cc3nc(-c4cccs4)oc3C)C2)c1 (centres undefined) | 19.9% (inactive) | 6.17 |
| COc1ccc(OC)c(C(=O)c2coc3ccc(O)c(CN4CCOCC4)c23)c1 | 7.31% (inactive) | -1.21 |
| COc1cccc(CC2(CO)CCN(Cc3cnc(-c4cccc(C)c4)nc3)CC2)c1 | -0.71% (inactive) | -25.4 |

| SMILES | inhibition [1] | inhibition (mutant strain inhibition) [%] |
| --- | --- | --- |
| Cc1ccc(C(=O)/C=C/c2c(C)nn(-c3ccccc3)c2Cl)cc1 | 59.5% (active) | -6.72 |
| CC(=O)Nc1ccc(-c2csc(NC=C3C(=O)OC(C)(C)OC3=O)n2)cc1 | -0.59% (inactive) | 17.6 |
| Cc1ccc(Cl)c(NC(=O)CN2CCN(C=O)CC2)c1 | -7.62% (inactive) | 12.5 |
| O=C(CN1CCCCC1)Nc1ccccc1Cl | -11.8% (inactive) | 3.7 |
| CSCc1cc(N(C)C)nc(SCc2ccc(Cl)cc2Cl)n1 | 59.7% (active) | 52.5 |
| COc1ccc(NS(=O)(=O)c2ccc(O)c(C(=O)OCC(=O)NC3CCCCC3)c2)cc1 | -15% (inactive) | 17.3 |
| COCCN(C(=O)c1ccco1)c1nnc(-c2ccc(OC)cc2)s1 | -4.3% (inactive) | -8.85 |
| COc1cc(/C=N/NC(=O)c2cc(C)n(-c3ccc(F)cc3)c2C)cc(OC)c1O | 1.5% (inactive) | 1.64 |
| CC(Oc1ccc2ccccc2c1)C(=O)NNC(=S)NC(=O)c1ccco1 (centres undefined) | 86.5% (active) | 80.5 |
| COCCNc1nc(-n2nc(C)cc2C)nc2sc3c(c12)CCCC3 | 18.8% (inactive) | 0 |
| CCC(C)(C)NC(=O)/C=C/c1cc(OC)c(OC)c(S(=O)(=O)N2CCc3ccccc32)c1 | 7.15% (inactive) | 8.01 |
| FC(F)(F)c1cc(-c2cccs2)nc(NCc2ccco2)n1 | 6.76% (inactive) | 7.71 |
| Cc1occc1C(=O)N1CCCc2ccccc21 | -3.43% (inactive) | -8.66 |
| O=C(Nc1ccccc1)/C(=C/c1ccc([N+](=O)[O-])cc1)NC(=O)c1ccccc1 | -0.76% (inactive) | -8.51 |
| CCN1CN(Cc2ccccc2)CNC1=S | 1.7% (inactive) | 0.04 |
| O=S(=O)(O)c1nc2ccccc2n1Cc1ccc(Cl)cc1Cl | 18.7% (inactive) | 26 |
| O=C(C1CCCO1)N1CCN(C(=S)Nc2cccc(Cl)c2)CC1 (centres undefined) | -4.05% (inactive) | 25.8 |
| Cc1ccc(NC(=S)N(CCCN2CCC(C)CC2)Cc2ccco2)cc1 | 2.89% (inactive) | 13.6 |
| Cc1ccc(S(=O)(=O)CCC(=O)OCc2ccccc2)cc1 | 0.5% (inactive) | 13.9 |
| CC1CC(C)CN(CCC(=O)Nc2ccc3c(c2)CCC3)C1 (centres undefined) | 2.25% (inactive) | 2.32 |
| C=CCn1c(=N)n(CC(O)COc2ccc(OC)cc2)c2ccccc21 (centres undefined) | 10.5% (inactive) | -4.41 |
| O=C(O)Cc1ccc(NCc2ccccc2Cl)cc1 | 2.97% (inactive) | -2.38 |
| COc1ccc(C(=O)NNC(=O)c2cc(C)[nH]n2)cc1 | -20% (inactive) | -23.8 |
| COCCCNC(=S)N(Cc1ccccc1)Cc1ccc(F)cc1 | 31.2% (inactive) | 41.6 |
| CC1(c2cccc([N+](=O)[O-])c2)CC(C)(C)N(C(=O)c2ccccc2)c2ccccc21 (centres undefined) | 75.8% (active) | 33.1 |
| O=C(c1ccco1)N1CCN(c2cccc(Cl)c2)CC1 | 7.68% (inactive) | -0.39 |
